Among the data in PubChem BioAssay AID488969 (Vanderbilt High Throughput Screening Facility, 2010) are z-score values, retold here.

Whole data set: some 110,000 compounds, median “z-score” near -0.1, cut for the highest 2% near 2. This is one part of a sample in which the highest values are shown more often than they occur. Activity calls are given as the source filed them.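 How the source made its calls: active means z-score in the third read window above 3 or below -3; inactive means the rest.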

In the experiment the target is Metabotropic glutamate receptor 8 (Rattus norvegicus) (UniProt P70579). The experiment in a line: rat mGluR8 modulators via GIRK flux, primary screen, cell-based, thallium flux, HTS (AID 488969). The following applies: HEK293 rat mGluR8, GIRK (G protein-gated inwardly rectifying potassium channel) thallium flux, FluoZin2; at 10 µM; stronger effect = higher value; submaximal glutamate (EC20) added with thallium.
Metabotropic glutamate receptor 8 (Rattus norvegicus), sequence (P70579 whole entry, looked up): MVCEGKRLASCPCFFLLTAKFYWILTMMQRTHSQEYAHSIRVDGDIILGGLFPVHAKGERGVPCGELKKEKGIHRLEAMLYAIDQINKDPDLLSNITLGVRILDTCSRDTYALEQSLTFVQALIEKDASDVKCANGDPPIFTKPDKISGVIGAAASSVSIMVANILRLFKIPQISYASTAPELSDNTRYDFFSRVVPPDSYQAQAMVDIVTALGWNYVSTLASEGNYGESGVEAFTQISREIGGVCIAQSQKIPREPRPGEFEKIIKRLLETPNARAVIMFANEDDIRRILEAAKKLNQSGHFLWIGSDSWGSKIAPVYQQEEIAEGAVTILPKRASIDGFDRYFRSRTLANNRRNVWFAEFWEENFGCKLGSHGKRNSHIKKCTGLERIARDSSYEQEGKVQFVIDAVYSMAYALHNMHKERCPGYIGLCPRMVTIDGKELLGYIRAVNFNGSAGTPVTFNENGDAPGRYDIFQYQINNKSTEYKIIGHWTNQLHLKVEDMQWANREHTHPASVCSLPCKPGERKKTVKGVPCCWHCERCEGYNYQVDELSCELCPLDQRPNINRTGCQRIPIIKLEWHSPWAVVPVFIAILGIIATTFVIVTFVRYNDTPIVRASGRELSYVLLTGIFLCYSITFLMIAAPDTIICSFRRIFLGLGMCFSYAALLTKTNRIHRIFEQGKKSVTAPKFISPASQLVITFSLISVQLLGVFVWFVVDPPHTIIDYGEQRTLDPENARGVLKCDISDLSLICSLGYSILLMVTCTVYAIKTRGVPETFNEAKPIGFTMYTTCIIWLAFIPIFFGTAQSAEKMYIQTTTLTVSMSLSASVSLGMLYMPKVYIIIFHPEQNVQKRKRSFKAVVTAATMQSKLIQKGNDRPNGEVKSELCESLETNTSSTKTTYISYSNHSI
On to `CC(/C=N/n1c(COc2ccccc2)n[nH]c1=S)=C\c1ccccc1`, for which the z-score was determined as 1.93.

Take `Fc1ccccc1NC(=S)NNc1ncc(C(F)(F)F)cc1Cl`: the z-score was 1.37. In the case of `CCOC(=O)c1c(C)n(C)c2ccc(O)c(CN3CCN(C)CC3)c12`, the z-score was 0.0797. For the compound `Nc1nc(SCc2ccc([N+](=O)[O-])cc2)c2ncn(C3OC(CO)C(O)C3O)c2n1` (centres undefined), the z-score is 2.28.

With `Cc1cccc(-n2ncc3c(NCCc4ccc(S(N)(=O)=O)cc4)ncnc32)c1`, the z-score was 8.89 (active). Then `Cc1ccc(Oc2c(C=O)c3ccccc3n2C)cc1`, with -0.989; and `COc1ccc(NC(=O)Cn2nnc(-c3ccccc3F)n2)cc1Cl`, with 0.202. The result for `COc1ccc(S(=O)(=O)N2CCN(C(=O)c3ccco3)CC2)cc1OC` reads -0.51; that for `Cc1cccc(-n2cc(-c3ccc([N+](=O)[O-])cc3)[nH]c2=S)c1`, 0.401. Then `COc1cc(OC)c(OC)cc1CN(C)C(c1ccccc1)c1nnnn1-c1ccccc1C` (centres undefined), with 0.0196; and `O=C(COC(=O)c1cc(-c2cccs2)nn1-c1ccccc1)Nc1ccc(Cl)c([N+](=O)[O-])c1`, with 0.0111. `O=S(=O)(NCc1csc(-c2cccnc2)n1)c1ccc(Cl)s1`: the z-score was 0.124. The compound `CCOC(=O)C1C(=O)C=C(c2cccc(NS(C)(=O)=O)c2)CC1c1ccco1` (centres undefined) gave a z-score of -0.737. With `Cc1sc2nc(C3CC3)nc(SCC(=O)N3c4ccccc4CC3C)c2c1C` (centres undefined), the z-score was -0.291. As for `CC(C)C(=O)OCC(=O)Nc1ccc(N=Nc2ccccc2)cc1`, the z-score is 10.5 (active).

In the case of `CC(C)Cn1c(-c2csc3c2CCCC3)n[nH]c1=S`, the z-score was -1.59. In the case of `FC(F)(F)c1ccc(Cl)c(NC(=S)N/N=C/c2ccccc2C(F)(F)F)c1`, the z-score was 1.14. The result for `O=C(CNC(=S)NC(=O)c1cccs1)c1ccccc1` reads 6.19 (active).

For the compound `CCn1cc(C2=NOC(C(=O)Nc3ccccc3C(=O)OC)C2)c(C)n1` (centres undefined), the z-score is -0.574. The result for `CCc1cc(C(c2ccc(OC)c(OC)c2)N2CCOCC2)c(NC(=O)c2ccccc2)s1` (centres undefined) reads -0.47; that for `C1CCCC(N2CCNCC2)CC1`, 0.33.

In the case of `O=C(c1cnccn1)N(c1ccccc1)C1(C(=O)NC2CCCC2)CCCCC1`, the z-score was 0.00523.

As to `CCN(CC)S(=O)(=O)c1cccc(C(=O)NC(C(=O)NC2=NCCS2)C(C)C)c1` (centres undefined), the z-score was 0.126. The result for `CC(C)Cc1nc2oc3c(NCCCN4CCOCC4)ncnc3c2c2c1CCC2` reads 0.0144; that for `Cn1c2ccccc2c2c(C(=O)N3CCN(C(=O)c4ccco4)CC3)cn(C3CCCCC3)c(=O)c21`, -0.126; that for `CCCCCCC1CC(CSC(=N)N)OC1=O` (centres undefined), 0.116. Turning to `Cc1cc(C)c2c(c1)/C(=N/NC(=S)Nc1ccc(F)cc1)CCC2`, the z-score was found to be 2.6. The result for `O=C(NC(=S)Nc1c(Cl)ccc2nsnc12)c1ccco1` reads -0.429; that for `C=CCc1c(C)nc(C)nc1N/N=C/c1ccccc1`, -0.683.
